Hits are enriched below; roughly 1.2% of the tested compounds scored in any of these assays.
RGS4-Gao reg = human RGS4-Galphao interaction regulation | Multiplexed bead flow cytometry, RGS4-Galphao binding; actives lie on both sides | binding response (% of control), % at 10 µM | 220,000 tested, 0.33% active; in the data active = binding response below about 49% or above about 150%; inactive = in between;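 also: fluorescent Galphao activated with aluminum fluoride binding bead-coupled RGS4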
RGS16-Gao = regulators of human RGS16-Galphao interaction; bead-based flow cytometry RGS16-Galphao binding, fluorescence; actives lie on both sides; binding response (% of control), % at 10 µM; 220,000 tested, 0.38% active; AID 1441;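 also: Galphao activated by GDP with aluminum fluoride before binding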
Target sequence (O15492 whole entry, looked up): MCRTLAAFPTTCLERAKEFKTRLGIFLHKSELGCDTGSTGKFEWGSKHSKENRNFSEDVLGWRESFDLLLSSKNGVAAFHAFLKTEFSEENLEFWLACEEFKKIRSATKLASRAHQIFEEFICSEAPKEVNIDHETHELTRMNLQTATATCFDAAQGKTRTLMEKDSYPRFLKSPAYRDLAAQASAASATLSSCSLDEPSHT
Target sequence (P09471 whole entry, looked up): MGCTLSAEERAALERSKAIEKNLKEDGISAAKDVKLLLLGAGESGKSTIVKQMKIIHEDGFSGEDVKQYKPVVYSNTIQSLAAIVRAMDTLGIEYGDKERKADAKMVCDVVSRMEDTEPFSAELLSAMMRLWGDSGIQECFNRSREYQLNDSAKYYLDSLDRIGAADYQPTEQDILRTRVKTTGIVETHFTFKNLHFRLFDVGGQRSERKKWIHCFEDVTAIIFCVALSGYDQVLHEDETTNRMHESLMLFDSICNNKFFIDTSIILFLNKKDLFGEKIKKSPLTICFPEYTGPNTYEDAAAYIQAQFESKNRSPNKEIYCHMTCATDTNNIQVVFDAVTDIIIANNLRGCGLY
Avidin fluor = avidin bead compound fluorescence profile | Avidin beads, compound fluorescence 488/530 nm, flow cytometry; stronger effect = higher value | fluorescence (KMESF) at 10 µM | 220,000 tested, 0.38% active | AID 1775; in the data active = fluorescence above about 47
RGS8-Gao reg = human RGS8-Galphao interaction regulation | multiplexed bead flow cytometry, RGS8-Galphao binding; actives lie on both sides | response (percent of control binding), % at 10 µM | 220,000 tested, 0.34% active | AID 1423; in the data active = response below about 60% or above about 140%; inactive = in between;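 also: Galphao activated as the GDP aluminium fluoride complex binding bead-coupled RGS8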
GSH bead fluor = compound fluoresces at 488/530 nm on GSH beads; 190,000 tested, 0.25% active; fluorescence (KMESF) at 10 µM; AID 1776; GSH beads flow cytometry, compound fluorescence 488/530 nm; stronger effect = higher value; in the data active = fluorescence above about 89;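 also: glutathione beads carrying GST-tagged Bcl family fusion proteins plus one bare bead set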
RGS7-Gao reg = modulates binding of RGS7 to human Galphao | P09471 | Multiplexed bead flow cytometry; actives lie on both sides | binding response (% of control), % at 10 µM | 220,000 tested, 0.35% active | AID 1439; in the data active = binding response below about 49% or above about 150%; inconclusive = no clear call, values can overlap the other calls; inactive = in between;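 also: fluorescent Galphao held in activated GDP-AlF4 state binding bead-coupled RGS7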
RGS-Gao = RGS4-Galphao interaction regulator (human). shares compounds with RGS16-Gao. multiplexed bead flow cytometry, RGS–Galpha-o binding. RGS4–Galpha-o binding response, % at 10 µM. 1,600 tested, 99% active. AID 1504;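 also: fluorescently labeled Galpha-o bound to GDP with aluminium fluoride binding biotinylated RGS beads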
Biotin-avidin = counter-screen: compounds disrupting biotin binding to avidin beads. shares compounds with RGS16-Gao. 1,700 tested, under 10 active. streptavidin beads, fluorescein-biotin binding, flow cytometry. inhibition, % at 10 µM;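 active = inhibition above 50%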;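 also: median green fluorescence of gated singlet beads compared with DMSO control wells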
RGS8-Gao confirm = confirmation of regulators of human RGS8-Galphao interaction; shares compounds with RGS16-Gao; bead-based flow cytometry RGS8-Galphao binding, fluorescence; actives lie on both sides; binding response (% of control), % at 10 µM; 1,700 tested, 3% active; AID 1836; in the data active = binding response below about 72% or above about 130%; inactive = in between;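 also: Galphao activated as GDP AlF4 complex before binding bead RGS8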
RGS7-Gao confirm = confirmation of regulators of human RGS7-Galphao interaction. 1,700 tested, 7.8% active. AID 1837. response (percent of control binding), % at 10 µM. shares compounds with RGS16-Gao. bead-based flow cytometry RGS7-Galphao binding; actives lie on both sides; in the data active = response below about 75% or above about 130%; inactive = in between;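 also: fluorescent Galphao activated with GDP and aluminum fluoride binding bead-coupled RGS7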
RGS16-Gao conf = confirmation of regulators of human RGS16-Galphao interaction. shares compounds with RGS16-Gao. bead-based flow cytometry, RGS16-Galphao binding; actives lie on both sides. response (% of control binding), % at 10 µM. 1,700 tested, 4% active. AID 1838; in the data active = response below about 74% or above about 130%; inactive = in between;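 also: Galphao activated as the GDP aluminium fluoride complex binding bead-coupled RGS16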
RGS4-Gao single = RGS4-Galphao interaction regulation, single point confirmation; AID 1840; RGS4-Galphao binding, multiplexed bead flow cytometry; actives lie on both sides; shares compounds with RGS16-Gao; binding response (% of control), % at 10 µM; 1,700 tested, 4% active; in the data active = binding response below about 74% or above about 130%; inactive = in between
RGS19-Gao conf = RGS19-Galphao interaction regulation, single point confirmation. shares compounds with RGS16-Gao. bead-based flow cytometry RGS19-Galphao binding; actives lie on both sides. response (percent of control binding), % at 10 µM. 1,700 tested, 5% active. AID 1841; in the data active = response below about 50% or above about 160%; inactive = in between
Large screens that a line does not name were inactive (follow-up assays come after a bar, where shown); [ ] = dose if it differs, or a comment. Unless noted, no rule for the calls is given here.

Cn1ncc([N+](=O)[O-])c1C(=O)Nc1ccc(-c2nc3ccccc3[nH]2)cc1	none (no result: RGS4-Gao reg, RGS16-Gao, Avidin fluor, RGS8-Gao reg, RGS7-Gao reg) | Biotin-avidin inactive | RGS8-Gao confirm inactive | RGS7-Gao confirm inactive | RGS16-Gao conf inactive | RGS4-Gao single inactive | RGS19-Gao conf inactive
O=C(O)Cn1c(=O)cnc2ccccc21	none
CC(C)CC(NC(=O)C(CC(C)C)NC(=O)OC(C)(C)C)C(=O)O (configuration not stated)	none (no result: RGS4-Gao reg, RGS16-Gao, Avidin fluor, RGS8-Gao reg, RGS7-Gao reg) | Biotin-avidin inactive | RGS8-Gao confirm inactive | RGS7-Gao confirm inactive | RGS16-Gao conf inactive | RGS4-Gao single inactive | RGS19-Gao conf inactive
CC(CCc1ccccc1)NC(=O)CSc1nccc(=O)[nH]1 (configuration not stated)	RGS4-Gao reg 12, RGS16-Gao 7.1, RGS8-Gao reg 21, RGS7-Gao reg 11 | Biotin-avidin inactive | RGS8-Gao confirm inactive | RGS7-Gao confirm inactive | RGS16-Gao conf inactive | RGS4-Gao single inactive | RGS19-Gao conf inactive
CCOC(=O)C(=O)Nc1ccccc1C(N)=O	none (no result: RGS4-Gao reg, RGS16-Gao, Avidin fluor, RGS8-Gao reg, RGS7-Gao reg) | Biotin-avidin inactive | RGS8-Gao confirm inactive | RGS7-Gao confirm inactive | RGS16-Gao conf inactive | RGS4-Gao single inactive | RGS19-Gao conf inactive
OCc1nc2ccccc2n1CCCOc1ccc(Br)cc1	RGS4-Gao reg -3.9, RGS16-Gao -3.6, RGS8-Gao reg 7.0, RGS7-Gao reg 1.2 | Biotin-avidin inactive | RGS8-Gao confirm inactive | RGS7-Gao confirm inactive | RGS16-Gao conf inactive | RGS4-Gao single inactive | RGS19-Gao conf inactive
Cn1c2c(c(=O)n(C)c1=O)CN(Cc1ccc3c(c1)OCO3)CN2	RGS16-Gao 222[activator] | RGS-Gao 104 | Biotin-avidin inactive | RGS8-Gao confirm inactive | RGS7-Gao confirm inactive | RGS16-Gao conf inactive | RGS4-Gao single inactive | RGS19-Gao conf inactive
Cc1c(NC(=O)Nc2ccc3c(c2)OCO3)c(=O)n(-c2ccccc2)n1C	Avidin fluor 149, RGS7-Gao reg 227[activator] | RGS-Gao 122 | Biotin-avidin inactive | RGS8-Gao confirm inactive | RGS7-Gao confirm inactive | RGS16-Gao conf inactive | RGS4-Gao single inactive | RGS19-Gao conf inactive
CCCCN(C)C(=O)C1CCN(CCCc2ccccc2)CC1	Avidin fluor 291, RGS7-Gao reg 170[activator] | RGS-Gao 121
O=[N+]([O-])c1cccc(/C=N/NS(=O)(=O)c2ccccc2)c1	none
CC(=O)N1CCN(S(=O)(=O)c2cccc(C(=O)OCC(=O)NC(=O)c3cccn3C)c2)CC1	RGS16-Gao 185[activator] | RGS-Gao 112 | Biotin-avidin inactive | RGS8-Gao confirm inactive | RGS7-Gao confirm inactive | RGS16-Gao conf inactive | RGS4-Gao single inactive | RGS19-Gao conf inactive
COc1ccc(CCN2CC(C(=O)NCc3ccc(F)cc3)CC2=O)cc1OC (configuration not stated)	RGS7-Gao reg inconclusive (no result: GSH bead fluor)
CCC(=O)Nc1cc(ON=C(C)C)cc([N+](=O)[O-])c1	RGS4-Gao reg -39.5, RGS8-Gao reg 34.2, RGS7-Gao reg -14.7 | Biotin-avidin inactive | RGS8-Gao confirm inactive | RGS7-Gao confirm inactive | RGS16-Gao conf inactive | RGS4-Gao single inactive | RGS19-Gao conf inactive
CCOc1ccc(NC(=O)Cn2sc3nc(C)cc(C)c3c2=O)cc1	RGS7-Gao reg inconclusive (no result: GSH bead fluor)
Cc1cccc(OCCCC(=O)NCC(=O)Nc2cccc(C)c2C)c1	none
Cc1ccc(OCC(=O)Nc2cnn(CCCC(=O)O)c2)c([N+](=O)[O-])c1	none
COC(=O)c1cnn(-c2ccccc2)c1-n1cccc1C=O	none
CCOc1ccc(/C=C/C(=O)c2ccccc2)cc1	RGS4-Gao reg -8.9, RGS16-Gao -3.6, RGS8-Gao reg 23, RGS7-Gao reg inconclusive (no result: GSH bead fluor) | Biotin-avidin inactive | RGS8-Gao confirm inactive | RGS7-Gao confirm inactive | RGS16-Gao conf inactive | RGS4-Gao single inactive | RGS19-Gao conf inactive
COc1cc(S(=O)(=O)N(Cc2ccccc2)CC2CCCO2)ccc1-n1cnnn1 (configuration not stated)	none

High-throughput results deposited in PubChem BioAssay by NMMLSC.
